Activity calls are given as the source filed them.

Experiment [1] in a line: binders of probe aFSTL3 on microarray, primary screen, stem cell growth factor project, biochemical, small-molecule microarray, fluorescence 635/667 (AID 1064).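 Also: measures binding of the biotinylated anti-FSTL3 antibody to printed compounds.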 The settings on record: higher = more signal.
Experiment [2] is described as follows: binders from COS7 lysate, DM2A8 probe, primary screen, torsin A project, cell lysate, small-molecule microarray, fluorescence 635/667 (AID 1065). To be noted: higher = more signal, COS7 lysate expressing mutant human TOR1A.
Experiment [3] in a line: binders of probe aFGF2 on microarray, primary screen, stem cell growth factor project, biochemical, small-molecule microarray, fluorescence 635/667 (AID 1067).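 Also: measures binding of biotinylated aFGF2 protein to printed compounds on slides; z-score merges feature fluorescence and signal-to-noise across triplicate slides.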 To be noted: higher = more signal.
The nature of experiment [4]: binders of probe aFGF10 on microarray, primary screen, stem cell growth factor project, biochemical, small-molecule microarray, fluorescence 635/667 (AID 1071).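 Also: score merges 667 nm spot intensity and signal to noise from triplicate slides.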 The settings on record: higher = more signal.
Experiment [5] deals with Neurogenic locus notch homolog protein 2 (Homo sapiens) (UniProt Q04721). In words: Notch2 binders on small-molecule microarrays, primary screen, biochemical, small-molecule microarray, 635 nm fluorescence, stem cell growth factors (AID 1073). To be noted: Notch2 binding, higher = more signal.
Experiment [6] addresses Pro-neuregulin-1, membrane-bound isoform (Homo sapiens) (UniProt Q02297). The experiment in a line: NRG1 binders on small-molecule microarrays, primary screen, psychiatric disease protein project, biochemical, small-molecule microarray, fluorescence 635/667 (AID 1075).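 Also: score combines 667 nm spot fluorescence with signal to noise.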 To be noted: NRG1 binding, 635 nm fluorescence, higher = more signal.
For experiment [7], the system named is Neuregulin-1 EGF-like domain. In words: binders of neuregulin-1 EGF-like domain, primary screen, biochemical, small-molecule microarray, 635 nm fluorescence (AID 1081).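 Also: binding of the protein to compounds printed on small-molecule microarray slides.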 To be noted: small-molecule microarray binding, higher = more signal.
Experiment [8] is described as follows: FRG1 promoter luciferase signal modulators, primary screen, FRG1 inhibition for FSHD, cell-based, C2C12 myotubes, firefly/Renilla luciferase, luminescence (AID 1084). The settings on record: higher = more signal, called active from +8 up or from −8 down.
Experiment [9] can be described thus: binders of probe aFST on microarray, primary screen, stem cell growth factor project, biochemical, small-molecule microarray, fluorescence 635/667 (AID 1086).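 Also: score merges 667 nm fluorescence with signal-to-noise of each printed compound spot.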 The settings on record: higher = more signal.
Experiment [10] is described as follows: binders of probe aHhip on microarray, primary screen, stem cell growth factor project, biochemical, small-molecule microarray, fluorescence 635/667 (AID 1087).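 Also: score merges spot fluorescence at 667nm with spot signal to noise ratio.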 To be noted: higher = more signal.
Experiment [11] concerns PRMT1 (protein arginine N-methyltransferase 1). In words: PRMT1 binders on small-molecule microarrays, primary screen, biochemical, small-molecule microarray, 635 nm fluorescence (AID 1088).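 Also: binding of Prmt1 protein to compounds spotted on small-molecule microarray slides.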 The settings on record: small-molecule microarray binding, higher = more signal.
Experiment [12] in a line: yeast growth modulation, basal conditions, primary screen, YJM789 clinical isolate, OD600, 24 h (AID 1089).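 Also: growth of clinical yeast isolate S. cerevisiae YJM 789 seeded 1000 cells per well; test concentration not given here.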 To be noted: S. cerevisiae YJM789 growth, higher = more signal, called active from +8 up or from −8 down.
Experiment [13] can be described thus: fission yeast growth modulation, primary screen, strain 972, OD600, 24 h, no modulator (AID 1090).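 Also: basal condition with compound alone and no growth modifier present; test concentration not given here.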 To be noted: S. pombe 972 growth, higher = more signal, called active from +8 up or from −8 down.
Experiment [14] in a line: S. cerevisiae growth modulation with rapamycin, primary screen, strain BY4716, OD600, 96 h (AID 1091). Also: test concentration not given here. The settings on record: higher = more signal, called active from +8 up or from −8 down.
Experiment [15] addresses Torsin-1A-interacting protein 2 (Homo sapiens) (UniProt Q8NFQ8). In words: LULL1 binders on small-molecule microarray, primary screen, cell lysate, human LULL1 lysate, 635/667 nm fluorescence (AID 1092).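 Also: score merges per-feature 667 nm fluorescence with signal-to-noise.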 The settings on record: hLULL1 lysate binding, 635 nm fluorescence, higher = more signal.
Experiment [16] in a line: E. coli growth modulation, two-sided OD650, primary screen, E. coli filamentation project, strain DRC41, 24 h (AID 1093).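 Also: MC1000 strain lacking acrAB efflux and sulA so SOS filamentation is blocked; test concentration not given here.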 The settings on record: OD650, 24 h, higher = more signal, called active from +8 up or from −8 down.
A short description of experiment [17]: small-molecule microarray binders of probe aLefty2, primary screen, biochemical, biotinylated probe, 635/667 nm fluorescence (AID 1094).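 Also: score merges spot fluorescence near 667 nm with spot signal-to-noise ratio.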 The settings on record: higher = more signal.
Experiment [18] has as its system Noggin (protein binding on small-molecule microarray). The experiment in a line: Noggin binders on small-molecule microarray, primary screen, biochemical, 635/667 nm fluorescence (AID 1095).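 Also: score merges 667 nm feature fluorescence with signal to noise over triplicate slides.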 The settings on record: 635 nm fluorescence, higher = more signal.
Experiment [19] addresses Neurogenic locus notch homolog protein 3 (Homo sapiens) (UniProt Q9UM47). The experiment in a line: NOTCH3 binders on small-molecule microarray, primary screen, biochemical, 635/667 nm fluorescence (AID 1096). The settings on record: NOTCH3 binding, 635 nm fluorescence, higher = more signal.
Experiment [20] in a line: small-molecule microarray binders of probe aEGFR, primary screen, biochemical, biotinylated probe, 635/667 nm fluorescence (AID 1097).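 Also: probe is a biotinylated anti-EGFR antibody binding compounds printed on slides; score combines fluorescence near 667 nm and signal to noise of each spot.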 To be noted: higher = more signal.

Neurogenic locus notch homolog protein 3 (Homo sapiens), sequence (Q9UM47 whole entry, looked up): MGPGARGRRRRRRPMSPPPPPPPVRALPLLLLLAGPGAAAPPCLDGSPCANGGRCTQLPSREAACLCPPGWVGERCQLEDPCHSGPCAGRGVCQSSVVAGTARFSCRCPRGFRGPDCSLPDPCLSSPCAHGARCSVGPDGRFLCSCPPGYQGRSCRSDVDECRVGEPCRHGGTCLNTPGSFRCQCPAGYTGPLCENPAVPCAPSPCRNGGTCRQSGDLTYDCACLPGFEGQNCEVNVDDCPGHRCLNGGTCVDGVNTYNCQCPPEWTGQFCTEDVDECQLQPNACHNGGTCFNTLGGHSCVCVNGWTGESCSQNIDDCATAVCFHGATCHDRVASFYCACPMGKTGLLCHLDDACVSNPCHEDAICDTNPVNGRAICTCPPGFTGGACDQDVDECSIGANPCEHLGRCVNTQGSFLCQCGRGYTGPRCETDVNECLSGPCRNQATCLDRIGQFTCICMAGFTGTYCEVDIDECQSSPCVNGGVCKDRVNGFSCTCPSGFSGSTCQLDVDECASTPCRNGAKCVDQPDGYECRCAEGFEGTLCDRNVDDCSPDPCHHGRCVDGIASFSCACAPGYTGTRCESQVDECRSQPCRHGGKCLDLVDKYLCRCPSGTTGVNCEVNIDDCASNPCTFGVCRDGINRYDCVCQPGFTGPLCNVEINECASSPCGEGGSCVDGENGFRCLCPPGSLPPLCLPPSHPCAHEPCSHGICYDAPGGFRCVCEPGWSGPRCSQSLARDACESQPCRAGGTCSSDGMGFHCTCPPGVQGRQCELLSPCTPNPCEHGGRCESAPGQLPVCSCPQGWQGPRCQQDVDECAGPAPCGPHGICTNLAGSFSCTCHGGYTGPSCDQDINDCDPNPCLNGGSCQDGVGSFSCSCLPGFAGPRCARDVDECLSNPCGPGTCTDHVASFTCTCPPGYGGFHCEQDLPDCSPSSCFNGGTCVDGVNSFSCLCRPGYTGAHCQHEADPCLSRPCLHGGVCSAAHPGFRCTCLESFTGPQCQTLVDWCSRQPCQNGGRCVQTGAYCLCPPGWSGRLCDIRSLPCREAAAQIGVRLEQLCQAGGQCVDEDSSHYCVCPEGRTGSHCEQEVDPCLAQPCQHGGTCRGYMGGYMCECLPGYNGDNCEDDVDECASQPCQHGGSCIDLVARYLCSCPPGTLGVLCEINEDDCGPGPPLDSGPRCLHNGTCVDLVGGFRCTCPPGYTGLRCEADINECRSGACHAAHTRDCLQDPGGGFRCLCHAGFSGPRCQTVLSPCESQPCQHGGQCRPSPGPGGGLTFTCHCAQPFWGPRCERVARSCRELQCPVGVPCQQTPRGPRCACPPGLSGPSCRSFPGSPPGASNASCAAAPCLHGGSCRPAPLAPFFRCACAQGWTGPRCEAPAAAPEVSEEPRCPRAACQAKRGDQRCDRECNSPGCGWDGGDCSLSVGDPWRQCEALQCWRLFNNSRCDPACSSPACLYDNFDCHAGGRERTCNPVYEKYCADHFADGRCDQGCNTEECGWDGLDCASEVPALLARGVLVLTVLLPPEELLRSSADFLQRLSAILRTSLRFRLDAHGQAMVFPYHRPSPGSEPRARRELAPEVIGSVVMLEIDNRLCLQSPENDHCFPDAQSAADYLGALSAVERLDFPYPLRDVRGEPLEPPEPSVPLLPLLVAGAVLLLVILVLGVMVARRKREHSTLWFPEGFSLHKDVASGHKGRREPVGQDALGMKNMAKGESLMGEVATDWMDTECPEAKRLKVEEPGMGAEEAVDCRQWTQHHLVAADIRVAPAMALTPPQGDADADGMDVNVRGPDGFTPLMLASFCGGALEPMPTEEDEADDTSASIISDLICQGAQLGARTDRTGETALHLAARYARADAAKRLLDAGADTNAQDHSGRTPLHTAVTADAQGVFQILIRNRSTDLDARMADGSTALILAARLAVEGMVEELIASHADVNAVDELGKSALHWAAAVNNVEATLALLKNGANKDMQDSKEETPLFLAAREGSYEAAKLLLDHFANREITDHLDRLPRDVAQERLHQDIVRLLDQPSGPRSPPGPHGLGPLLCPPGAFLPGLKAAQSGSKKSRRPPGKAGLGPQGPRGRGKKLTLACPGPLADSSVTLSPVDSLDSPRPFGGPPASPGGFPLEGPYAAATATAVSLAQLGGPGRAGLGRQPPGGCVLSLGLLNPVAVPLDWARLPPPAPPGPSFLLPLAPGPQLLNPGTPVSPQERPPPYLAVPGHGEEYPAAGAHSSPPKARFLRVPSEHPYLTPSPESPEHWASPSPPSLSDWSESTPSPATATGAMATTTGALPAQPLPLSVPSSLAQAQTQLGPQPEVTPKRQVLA
Pro-neuregulin-1, membrane-bound isoform (Homo sapiens), sequence (Q02297 whole entry, looked up, the tested form may be a part, canonical isoform): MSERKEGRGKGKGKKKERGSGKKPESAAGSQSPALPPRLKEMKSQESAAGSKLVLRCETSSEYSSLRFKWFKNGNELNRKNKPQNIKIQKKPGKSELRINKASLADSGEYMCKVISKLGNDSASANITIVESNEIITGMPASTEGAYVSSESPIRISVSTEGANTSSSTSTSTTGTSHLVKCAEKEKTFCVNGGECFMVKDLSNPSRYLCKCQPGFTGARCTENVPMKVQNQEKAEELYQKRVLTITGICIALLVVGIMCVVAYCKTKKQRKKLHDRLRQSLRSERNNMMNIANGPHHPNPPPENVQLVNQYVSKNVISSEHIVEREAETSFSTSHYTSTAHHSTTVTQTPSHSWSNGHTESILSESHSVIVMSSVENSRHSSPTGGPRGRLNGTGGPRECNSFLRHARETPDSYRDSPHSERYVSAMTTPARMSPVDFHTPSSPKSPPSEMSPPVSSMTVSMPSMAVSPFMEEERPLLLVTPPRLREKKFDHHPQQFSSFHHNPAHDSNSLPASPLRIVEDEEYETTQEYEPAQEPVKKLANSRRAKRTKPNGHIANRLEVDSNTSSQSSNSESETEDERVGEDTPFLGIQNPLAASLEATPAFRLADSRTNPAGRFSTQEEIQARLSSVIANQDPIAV
Torsin-1A-interacting protein 2 (Homo sapiens), sequence (Q8NFQ8 whole entry, looked up): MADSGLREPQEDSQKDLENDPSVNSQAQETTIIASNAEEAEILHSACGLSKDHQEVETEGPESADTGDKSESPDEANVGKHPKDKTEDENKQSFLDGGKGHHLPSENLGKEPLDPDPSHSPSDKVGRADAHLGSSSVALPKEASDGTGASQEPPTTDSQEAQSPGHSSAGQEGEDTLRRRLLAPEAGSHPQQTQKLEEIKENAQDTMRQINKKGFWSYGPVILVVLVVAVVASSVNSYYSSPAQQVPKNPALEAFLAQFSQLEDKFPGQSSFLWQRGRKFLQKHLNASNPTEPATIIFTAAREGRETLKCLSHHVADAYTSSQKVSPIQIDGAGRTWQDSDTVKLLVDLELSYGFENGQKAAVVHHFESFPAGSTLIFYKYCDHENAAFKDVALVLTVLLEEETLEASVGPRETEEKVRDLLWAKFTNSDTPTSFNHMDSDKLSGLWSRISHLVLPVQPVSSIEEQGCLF

Consider `CCOC(=O)[C@H](Cc1ccccc1)NC(=O)CCC1CC(OC(=O)NCCc2ccc(F)cc2)CC2(CCCC(COC(=O)NCCOc3ccccc3)O2)O1` (stereo not given in full), for which the composite z-score in experiment [1] is -0.493; in [2] it was 1.34; in [3], -0.129; in [4] it was 0.813; in experiment [5], 1.17; in experiment [6] it was 0.843. In addition, the composite z-score was 1.03 in [7]; 0.564 in experiment [9]; 0.162 in experiment [10]; 1.53 in experiment [11]; 2.18 in experiment [15]; -0.0907 in [17]. In addition, the composite z-score was found to be 0.492 in experiment [18], 1.07 in experiment [19] and 0.0009 in experiment [20]. Further, the z-score in experiment [8] is -0.997 (inactive); in experiment [12], -0.0952 (inactive); in [13] it was 0.549 (inactive); in experiment [14] it was 0.0763 (inactive); in experiment [16], 0.384 (inactive).
Turning to `COC(=O)CC=C[C@@H](C)[C@@H](C=NOC[C@@H](O)COCc1ccco1)NS(=O)(=O)c1ccc(C)cc1`, the composite z-score is -0.568 in experiment [1]; 0.9 in experiment [2]; -0.162 in experiment [3]; -0.28 in [4]; -0.572 in [5]; -0.767 in [6]. Also, the composite z-score was -0.929 in experiment [7]; -0.0225 in experiment [9]; -0.0237 in [10]; 0.0315 in experiment [11]; -1.12 in [15]; -0.202 in experiment [17]. Moreover, the composite z-score in [18] is 0.704; in experiment [19] it was -0.834; in experiment [20], -0.195. The z-score in experiment [8] was 0.184 (inactive); in experiment [12], 0.0457 (inactive); in experiment [13] it was 1.02 (inactive); in experiment [14], 0.0521 (inactive); in experiment [16] it was 0.835 (inactive).
As to `CCOC(=O)CCN1C(=O)[C@H]2[C@H]3[C@H](O)[C@H](O)CC(=NOCC(C)C)[C@@H]3CC[C@H]2C1=O`, the composite z-score was -0.784 in experiment [1]; 1.88 in experiment [2]; -0.234 in experiment [3]; -1.05 in experiment [4]; -0.567 in [5]; -0.849 in [6]. Moreover, the composite z-score in experiment [7] is 0.296; in experiment [9], -0.595; in experiment [10] it was -0.0994; in [11], 0.868; in experiment [15], -0.953; in [17], -0.0956. Also, the composite z-score in experiment [18] was 1.39; in experiment [19], -0.321; in [20], 0.163. For the same compound, the z-score in experiment [8] is -0.398 (inactive); in experiment [12] it was -0.535 (inactive); in experiment [13], -0.219 (inactive); in experiment [14], -0.629 (inactive); in experiment [16], -0.127 (inactive).
For `CC(C)CON=C1C[C@@H](O)[C@@H](O)[C@@H]2[C@@H]3C(=O)N(Cc4ccccc4)C(=O)[C@@H]3CC[C@H]12`, the composite z-score in [1] was -0.467; in experiment [2] it was 0.0791; in experiment [3], -0.143; in experiment [4], -0.0185; in experiment [5], 0.587; in [6], 0.349. The composite z-score is 0.0796 in [7]; -0.153 in experiment [9]; -0.204 in experiment [10]; -0.238 in experiment [11]; 0.12 in experiment [15]; -0.117 in experiment [17]. Besides, the composite z-score worked out at 0.454 in experiment [18], 0.824 in experiment [19] and 0.088 in [20]. Also, the z-score in experiment [8] is 0.602 (inactive); in [12] it was -0.549 (inactive); in [13], -0.449 (inactive); in experiment [14], -1.17 (inactive); in experiment [16] it was 0.843 (inactive).
For the compound `COC(=O)CC=C[C@@H](C)[C@@H](C=NOC[C@@H](O)COCc1ccco1)OC`, the composite z-score is -0.663 in [1]; 2.07 in [2]; -0.225 in [3]; -0.813 in experiment [4]; -1.05 in experiment [5]; -0.209 in [6]. In addition, the composite z-score is 0.532 in experiment [7]; -0.466 in experiment [9]; -0.164 in experiment [10]; 0.302 in [11]; 0.378 in experiment [15]; -0.336 in experiment [17]. Besides, the composite z-score in experiment [18] was 1.49; in experiment [19] it was -0.456; in [20] it was -0.132. Also, the z-score in experiment [8] is 0.103 (inactive); in experiment [12], -0.0605 (inactive); in experiment [13] it was -0.543 (inactive); in experiment [14], 0.225 (inactive); in experiment [16], -0.255 (inactive).

(Values after PubChem BioAssay.)
